Experimental data published in ChEMBL document CHEMBL3988442, “University of Dundee, Small-Polar-MMV Screening Library” (2021).

Columns and labels:
[1] = target: T1, Aspartate--tRNA(Asp/Asn) ligase (Mycobacterium tuberculosis (strain ATCC 25618 / H37Rv)) (UniProt P9WFW3); assay: Assay for Asp RNA synthetase-1 from Mycobacterium tuberculosis; type: functional; parameters: scale not given: direction of the effect not stated beside the values; conditions: 30 µM; also: in the data most compounds retested in dose-response had high values
T1 sequence (whole entry): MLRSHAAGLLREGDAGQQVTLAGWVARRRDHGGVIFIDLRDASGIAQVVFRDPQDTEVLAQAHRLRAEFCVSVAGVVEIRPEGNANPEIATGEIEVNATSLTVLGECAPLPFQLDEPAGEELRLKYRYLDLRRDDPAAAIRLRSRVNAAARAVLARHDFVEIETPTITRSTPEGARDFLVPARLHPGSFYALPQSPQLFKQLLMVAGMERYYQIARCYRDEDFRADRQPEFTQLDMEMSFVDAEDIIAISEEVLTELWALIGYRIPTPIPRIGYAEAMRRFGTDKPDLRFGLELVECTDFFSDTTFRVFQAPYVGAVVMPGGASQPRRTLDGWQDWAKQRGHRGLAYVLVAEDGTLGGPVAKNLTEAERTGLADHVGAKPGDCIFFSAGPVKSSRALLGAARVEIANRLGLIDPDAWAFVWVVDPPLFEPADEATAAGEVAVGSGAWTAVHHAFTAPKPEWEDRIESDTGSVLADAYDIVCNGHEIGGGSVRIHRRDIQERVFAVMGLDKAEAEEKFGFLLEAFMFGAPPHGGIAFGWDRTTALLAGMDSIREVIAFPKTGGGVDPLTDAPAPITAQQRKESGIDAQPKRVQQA

[2] = target: Shiga toxin 2 (Escherichia coli O157:H7) (UniProt P09385+P09386); assay: E. coli 0.157:H7 Shiga Toxin SOP - stx2 screening assay; type: functional; parameters: scale not given: direction of the effect not stated beside the values; conditions: 30 µM

Row | SMILES | Percent Effect [1] [%] | Percent Effect [2] [%]
1 | CC(OCC1CC1)C(=O)N1CCCN(Cc2cnn(C)c2)CC1 (centres undefined) | 1.41 | -83.1
2 | O=C(O)C1CCCCN1C(=O)c1cccc(C(F)(F)F)c1 (centres undefined) | -1.94 | 33.5
3 | Cc1cc(CNC(=O)NC(C)c2ccncc2)no1 (centres undefined) | 7.94 | -40
4 | c1cnn(CCNCc2csc(-c3ccsc3)n2)c1 | -3.52 | -113
5 | Cc1cc(C(=O)NCc2cccnc2OC(C)C)no1 | -2.27 | 26.9
6 | O=C(Cn1cc(I)cn1)N1CCc2ccccc2C1 | 2.67 | -31
7 | O=C(C1=CCCC1)N1CCO[C@H]2[C@@H](OCC3CC3)CC[C@@H]21 | 2.53 | -28.7
8 | O=C(c1cccc(S(=O)(=O)NCCCc2ccco2)c1)N1CCOCC1 | 6.79 | -0.897
9 | CCOC(=O)NC(CNC(=O)c1ccccn1)CC(C)C (centres undefined) | -2.16 | -4.01
10 | COc1cc(C(=O)N2CCC(c3n[nH]c(C4CC4)n3)CC2)ccc1C | -0.859 | 3.06
11 | CC(C)C(Sc1nnc(C2CC2)n1C1CC1)C(=O)NCc1cccnc1 (centres undefined) | -2.03 | -18.2
12 | Cc1cc(C(=O)N2CCC(c3nccn3Cc3ccncc3)CC2)no1 | 10.1 | 4.34
13 | O=C(c1cccnc1)N1CC[C@H](OCC2CC2)[C@@H]1Cc1cccnc1 | 3.76 | -13.7
14 | CC(Cn1ccnc1)NC(=O)NCCc1ccc2c(c1)OCCO2 (centres undefined) | -0.516 | 2.84
15 | CCc1nc(C2CCCN2C(=O)c2ccc3c(c2)nnn3CC)no1 (centres undefined) | -5.04 | 1.14
16 | O=C(NCCc1ccccn1)C1=NN(c2ccccc2)C(=O)CN1 | 11.3 | 1.11
17 | Cc1cnc(CN2CCOC(Cn3nc(C)nc3C)C2)cn1 (centres undefined) | -1.8 | -9.64
